gsp ag – activates gsp, the McCune-Albright syndrome mutation. gsp mutant cells, cAMP HTRF, 30 min. hit rate 0.13% among 340,000. Potency, µM (series often up to 76.9 µM), for the others: at the top dose activation (cAMP increase), actives largely listed as activators. AID 624287; active = well fitted activation curve with a large enough effect; inconclusive = small, poorly fitted or top-dose-only effect, or another doubt; inactive = no such curve, though single readings can be large or run the other way; cell line not stated here;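 also: phosphodiesterase inhibitor Ro 20-1724 added with compounds to block cAMP breakdown; potency is read from the fitted curve at half-maximal effect; nearly all actives have a fitted effect of over 60% in size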
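Cells stably selected in G418 were plated at 2000/well, grown 16-24 hr, then given compounds in DMSO with the PDE inhibitor […] (300 uM solution added) for 30 min at 37C; cAMP was read by HTRF.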
RXFP1 antagonist – antagonists of human relaxin receptor RXFP1 | HEK293-RXFP1, relaxin-stimulated cAMP HTRF, 30 min; active compounds read low | activity change, negative = inhibition, % at 57.5 µM | AID 1259400 | Q9HBX9 | hit rate 0.59% among 350,000;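 active = activity change of -60% or lower, but not beyond a set lower limit; inconclusive = change between -60% and -40%, or beyond the set limit; inactive = change above -40%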; also: % is scaled to controls: 0 for no effect and ±100 for the full control effect
Tb PFK inh – inhibitors of T. brucei phosphofructokinase; O15648; T. brucei PFK, ADP-Glo luminescence; Potency, µM (titrated, usually from 57.5 µM), inactives show top-dose activity, negative = inhibition, most hits filed as inhibitors; hit rate 0.17% among 330,000; AID 485367;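 also: potency is read from the fitted curve at half-maximal effect; 0% = uninhibited 1x PFK enzyme wells and -100% = no-enzyme wells; nearly all actives have a fitted effect of over 60% in size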
Target sequence (O15648 whole entry, looked up): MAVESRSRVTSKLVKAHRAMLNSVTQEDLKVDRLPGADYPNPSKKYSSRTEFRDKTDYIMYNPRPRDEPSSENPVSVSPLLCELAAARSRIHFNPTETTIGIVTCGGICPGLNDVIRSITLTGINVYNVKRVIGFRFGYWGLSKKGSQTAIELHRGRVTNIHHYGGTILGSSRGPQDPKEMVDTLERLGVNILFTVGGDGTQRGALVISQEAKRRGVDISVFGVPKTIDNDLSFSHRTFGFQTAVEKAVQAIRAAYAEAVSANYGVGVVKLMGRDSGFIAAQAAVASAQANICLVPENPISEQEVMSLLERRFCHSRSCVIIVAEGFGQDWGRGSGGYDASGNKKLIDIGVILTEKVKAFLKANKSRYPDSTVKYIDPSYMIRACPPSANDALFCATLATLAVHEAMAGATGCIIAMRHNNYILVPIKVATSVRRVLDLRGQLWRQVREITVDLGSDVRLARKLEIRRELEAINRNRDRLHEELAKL
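Activity is normalized to no-enzyme wells (full inhibition) and 1.25 nM enzyme wells (no inhibition). Reaction: 0.5 mM F6P, 0.1 mM ATP, 45 min RT, ADP-Glo luminescence; concentration-response curves fitted and classed by quality.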
gsp antag – antagonizes gsp, the McCune-Albright syndrome mutation. gsp-mutant cells, cAMP HTRF, 30 min. Potency, µM (doses to about 76.9 µM), without a hit: at the top dose activity change, negative = inhibition, usual class: inhibitors. hit rate 0.4% among 340,000. AID 624288; calls by dose curve; cell line not stated here;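 also: intracellular cAMP measured with PDE inhibitor Ro 20-1724 present during compound exposure; potency is read from the fitted curve at half-maximal effect; % is scaled to controls: 0 for no effect and ±100 for the full control effect; nearly all actives have a fitted effect of over 65% in size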
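HTRF cAMP measurement after 30 min RT detection following 30 min, 37C compound treatment alongside […] (added as 300 uM solution) in G418-selected cells seeded at 2000/well and grown 16–24 h.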
p53 reactivation – restores transcriptional activity of mutant p53; H1299 p53-A138V BP100-luciferase reporter, luminescence, 24 h; Potency, µM (top dose mostly 92.2 µM), for the others: top-dose activity change, positive = activation, most hits filed as activators; hit rate 0.063% among 320,000; AID 504706; also: potency is read from the fitted curve at half-maximal effect; % of control where 0% means no effect; nearly all actives have a fitted effect of over 45% in size
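H1299 (p53-null), stable ts p53-A138V + BP100-Luc; 1000 cells/well, Opti-MEM/10% FBS; cpd 4 pt, 1:5; 24 h, 37 deg C, 5% CO2; detection reagent 10 min RT; luminescence.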
RXFP1 ag – activates the human relaxin receptor RXFP1. Q9HBX9. HEK293T-RXFP1 cAMP TR-FRET, 30 min; response scale: percent of porcine relaxin response, buffer zero. Potency, µM (top dose mostly 57.5 µM), for inactives: at the highest dose activation, hits mostly activators. hit rate 0.3% among 370,000. AID 2676; also: potency is read from the fitted curve at half-maximal effect; % is scaled to controls: 0 for no effect and ±100 for the full control effect; nearly all actives have a fitted effect of over 60% in size
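HEK293T cells stably expressing RXFP1 were pretreated with the PDE4 inhibitor Ro 20174, exposed to compounds for 30 min at 37C, lysed, and cAMP was read by TR-FRET. Data normalized to buffer (basal) and 29 nM porcine relaxin (100%).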
Starred values were filed as active, the others as inactive; ? = inconclusive; nt = not tested or not shown; [ ] = dose if it differs, or a comment. Most compounds without a hit are left out; they make up all but 1.1% or so of the library. Unless noted, calls follow the shape of the dose curve; as a rule, active = well fitted curve in the direction sought with a large enough effect; inconclusive = small, poorly fitted or top-dose-only effect, or another doubt; inactive = no such curve, though single readings can be large; an effect the other way counts as inactive or inconclusive.

SMILES	gsp ag	RXFP1 antagonist	Tb PFK inh	gsp antag	p53 reactivation	RXFP1 ag
O=C(NC(=S)N1CCN(c2ccc(Cl)cc2[N+](=O)[O-])CC1)c1cccs1	32%	-65*	-5%	?	16%	-1%
CC(C)(C)c1ccc(C(=O)Nc2ccc(F)cc2)s1	17%	?	3%	2%	?	32µM*
O=[N+]([O-])c1cccc(Nc2nc(Cl)nc(Cl)n2)c1	-6%[15.4 µM]	-10	-25%	4%	1%	-1%
COc1cc(C2c3c(oc4ccccc4c3=O)C(=O)N2c2nccs2)ccc1O (stereo unspecified)	-41%[15.4 µM]	-105*	3%	2%	-9%	0%
Cc1cc(C)nc(SCc2cc(=O)c(OC(=O)c3ccc(S(=O)(=O)N(C)C)cc3)co2)n1	-6%	nt	0%	-20%	-7%	1%
CCOc1ccc(NC(=O)CSc2ncc3c(n2)-c2ccc(Cl)cc2N(Cc2ccccc2)S3(=O)=O)cc1	nt	-4	nt	nt	nt	11µM*
CCc1ccccc1NC(=O)CCN1C(=O)c2ccccc2C1=O	20%	3	-2%	6%	-1%	-1%
COc1ccc(S(=O)(=O)N2CCOCC2)cc1C(=O)Nc1ccon1	?	-6	-1%	2%	8%	4%
CCOc1ccc(/C=N/NC(=O)c2cc3ccccc3cc2OC)cc1	-12%	0	2%	28µM*	-8%	5%
O=C(Cc1sc(Nc2ccccc2)nc1-c1ccccc1)NCc1ccccc1	-36%	3	5%	-17%	40µM*	0%
CCOC(=O)c1c(C)n(-c2ccc(C)cc2)c2ccc(OCC(O)CN3CCN(C)CC3)cc12 (stereo unspecified)	-25%	-86*	2%	11%	14%	0%
CC(=O)OC[C@H]1O[C@H](C/C=N/O[C@@H](C)c2cn([C@H](CO)Cc3ccccc3)nn2)C=C[C@@H]1OC(C)=O	nt	nt	0%	nt	-5%	-1%
Cc1sc2ncn(CC(=O)Nc3ccc(C(C)C)cc3)c(=O)c2c1S(=O)(=O)N1CCN(c2ncccn2)CC1	nt	nt	nt	nt	nt	25µM*
COc1ccc(OCC(=O)NCc2ccc3c(c2)CCN3C(=O)c2cccc(C)c2)cc1	nt	-5	nt	nt	nt	1%
C=C1c2cccc(O)c2C(O)=C2C(=O)[C@]3(O)C(O)=C(C(N)=O)C(=O)[C@@H](N(C)C)[C@@H]3[C@@H](O)[C@H]12	nt	-70*	-19%	2%	-1%	-1%
COc1cc(OC)c(NC(=O)C2CCCN(c3ncnc4c3nc3n4CCCCC3)C2)cc1Cl (stereo unspecified)	nt	-8	nt	nt	nt	1%
Cc1ccc(OCc2ccc(-c3nc(C#N)c(N4CCN(c5cccc(Cl)c5)CC4)o3)o2)cc1	nt	0	nt	nt	nt	1%
Clc1ccc(-c2noc(CSc3nnc(-c4ccncc4)n3-c3ccccc3)n2)cc1	-35%	-11	2%	32µM*	-10%	0%
Cc1ccc(-c2c[n+](Cc3ccc(Cl)cc3)c3n2CCC3)cc1	6%[15.4 µM]	10	?	7%	-5%	1%
CCOC(=O)C1CCN(C(=O)c2nn(-c3ccc(OC)c(Cl)c3)c(=O)c3c2c2ccccc2n3C)CC1	nt	-22	nt	nt	nt	8%
COc1ccccc1CNC(=O)CCC1N=C2c3ccccc3N=C(SCc3ccc(C)cc3)N2C1=O (stereo unspecified)	nt	-1	nt	nt	nt	25%
O=C(Nc1ccccc1F)C(Cc1ccccc1)n1cccc1 (stereo unspecified)	nt	?	nt	nt	nt	0%
CC(C)(C)C1C/C(=C/c2ccccn2)C(=O)/C(=C/c2ccccn2)C1 (stereo unspecified)	-23%	-1	10%	-21%	-10%	-2%
Cc1ccccc1C(=O)N1CCN(c2ccc(NC(=O)c3ccc4c(c3)OCCO4)cc2)CC1	-8%[15.4 µM]	?	-2%	35µM*	-22%	-1%
C=C[C@@H]1c2c(F)cccc2N(S(=O)(=O)c2ccc(C)cc2)[C@H](c2ccc(OC(C)=O)cc2)C1(C#N)C#N	-20%	nt	-4%	-2%	-11%	2%
